Test results taken from PubChem BioAssay (NCI).
This is part of a sample that, as a whole, favours compounds with a hit. Of some 79,000 tested, about 15% had one in any assay. Active and inactive are the calls of the source. Cut-off read from the data, not from the text of the source: active = growth inhibition above about 70%; inactive = the rest.

Tests used:
[1] = NCI Yeast Anticancer Drug Screen. Data for the wt1 strain (AID 149);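 note: 0% = growth of vehicle-treated wt1 cultures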; conditions: S. cerevisiae wt1 strain (SPY 50644) growth inhibition, active compounds read high
Summary of the method: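 wt1 yeast, compound-treated; % growth inhibition vs vehicle control.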

[2] = NCI Yeast Anticancer Drug Screen. Data for the rad50EPP+ strain (AID 151);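 note: 0% = growth of vehicle-treated control cultures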; conditions: S. cerevisiae rad50 mutant strain, active compounds read high
Summary of the method: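 Read-out is yeast growth inhibition relative to vehicle; cells used were the rad50EPP+ strain.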

[3] = NCI Yeast Anticancer Drug Screen. Data for the rad50 strain (AID 155);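 note: 0% = growth of vehicle-only cultures of the same strain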; conditions: S. cerevisiae rad50 strain growth inhibition, active compounds read high
Summary of the method: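 Genetically altered yeast (DNA repair pathway); compound treatment; growth inhibition vs vehicle ctrl.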

[4] = NCI Yeast Anticancer Drug Screen. Data for the mec2-1 strain (AID 157); conditions: S. cerevisiae mec2-1 strain, active compounds read high
Summary of the method: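 Using mec2-1 yeast: add compound, measure growth, express inhibition versus vehicle-treated cultures.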

[5] = NCI Yeast Anticancer Drug Screen. Data for the rad14 strain (AID 159);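 note: 0% = growth of vehicle-treated control cultures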; conditions: S. cerevisiae rad14 strain growth inhibition, active compounds read high
Summary of the method: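 Test compounds were applied to a repair-deficient yeast strain. Its growth was then compared with that of cultures given vehicle alone, and inhibition was expressed relative to those controls.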

[6] = NCI Yeast Anticancer Drug Screen. Data for the sgs1 mgt1 strain (AID 161);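 note: 0% = growth of cultures given vehicle only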; conditions: S. cerevisiae sgs1 mgt1 strain, active compounds read high
Summary of the method: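 Yeast cells carrying a defined DNA-repair defect were exposed to test compounds. Growth inhibition was measured relative to vehicle-treated controls.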

[7] = NCI Yeast Anticancer Drug Screen. Data for the CLN2oe strain (AID 163);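 note: 0% = growth of vehicle-only control cultures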; conditions: S. cerevisiae CLN2oe strain, active compounds read high
Summary of the method: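 Whole-cell yeast growth assay. A strain engineered for altered cell-cycle control received compound, and inhibition relative to vehicle-treated cultures was recorded.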

[8] = NCI Yeast Anticancer Drug Screen. Data for the cln2 rad14 strain (AID 165);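 note: 0% = growth equal to vehicle treated cultures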; conditions: S. cerevisiae cln2 rad14 strain, active compounds read high
Summary of the method: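 Yeast strain cln2 rad14, bearing defects in cell cycle control and DNA repair, serves as the test system; values reflect growth inhibition compared with vehicle.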

[9] = NCI Yeast Anticancer Drug Screen. Data for the bub3 strain (AID 167); conditions: S. cerevisiae bub3 mutant strain, active compounds read high
Summary of the method: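 Yeast carrying a defined mutation is treated with each compound, and growth is compared with that of vehicle-exposed cells to give inhibition.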

[10] = NCI Yeast Anticancer Drug Screen. Data for the wt2 strain (AID 169);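 note: 0% = growth of vehicle-treated yeast cultures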; conditions: S. cerevisiae wt2 strain growth inhibition, active compounds read high
Summary of the method: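 Treated yeast vs. vehicle-treated yeast: growth inhibition determined.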

[11] = NCI Yeast Anticancer Drug Screen. Data for the mlh1 strain (AID 171);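 note: 0% = growth of vehicle-treated control cultures of the same strain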; conditions: S. cerevisiae mlh1 strain growth inhibition, active compounds read high
Summary of the method: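 A yeast strain with a defined genetic lesion serves as the test organism. Cultures receive compound or vehicle, and growth is measured.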

[12] = NCI Yeast Anticancer Drug Screen. Data for the sgs1 strain (AID 173);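 note: 0% = growth of vehicle-only control cultures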; conditions: S. cerevisiae sgs1 mutant, active compounds read high
Summary of the method: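 A genetically defined yeast mutant is incubated with the test compound, and its growth is compared to that of the same strain given vehicle.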

[13] = NCI Yeast Anticancer Drug Screen. Data for the mlh1 rad18 strain (AID 175); conditions: S. cerevisiae mlh1 rad18 strain growth inhibition, active compounds read high
Summary of the method: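 Steps: expose repair-defective yeast to compound; measure growth; express inhibition against vehicle-treated controls.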

[14] = NCI Yeast Anticancer Drug Screen. Data for the rad18 strain (AID 177); conditions: S. cerevisiae rad18 mutant growth inhibition, active compounds read high
Summary of the method: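 Measured value is growth inhibition of a yeast strain bearing a DNA repair alteration, referenced to vehicle-treated cells.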

[15] = NCI Yeast Anticancer Drug Screen. Data for the rad52 strain (AID 147);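 note: 0% = growth of vehicle-treated control cultures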; conditions: S. cerevisiae rad52 mutant growth inhibition, active compounds read high
Summary of the method: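 Here a repair-compromised yeast strain receives each compound; its growth is then quantified and normalised to vehicle-only controls.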

[16] = NCI Yeast Anticancer Drug Screen. Data for the mgt1 strain (AID 153); conditions: S. cerevisiae mgt1 mutant growth inhibition, active compounds read high
Summary of the method: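 Measured: inhibition of mgt1 yeast growth by compound, normalized to vehicle-treated cultures.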

[17] = at 5.0 µM (retest, dose inferred, filed as 0.5)
[18] = at 50.0 µM (retest, dose inferred, filed as 5.0)

Measured: growth inhibition

COC(=O)C1=C(C)NC(C)=C(C(=O)OC)C1c1cccc(/[N+]([O-])=C/c2ccccc2)c1
inactive: [1]; at 1.2 µM 2% | [1]; at 3.7 µM 4% | [1]; at 11.0 µM 8% | [1]; at 33.0 µM 18% | [1]; at 100.0 µM 50% | [2]; at 1.2 µM -1% | [2]; at 3.7 µM -3% | [2]; at 11.0 µM -4% | [2]; at 33.0 µM 1% | [2]; at 100.0 µM 15% | [3]; at 1.2 µM -3% | [3]; at 3.7 µM -9% | [3]; [17] 11% | [3]; at 11.0 µM -9% | [3]; at 33.0 µM 29% | [3]; [18] 35% | [3]; at 50.0 µM 64.8% | [4]; at 1.2 µM 3% | [4]; at 3.7 µM 5% | [4]; [17] 11% | [4]; at 11.0 µM 13% | [4]; at 33.0 µM 34% | [4]; [18] 25% | [4]; at 50.0 µM 40.5% | [5]; at 1.2 µM 2% | [5]; at 3.7 µM 4% | [5]; at 11.0 µM 16% | [5]; at 33.0 µM 34% | [6]; [17] 51% | [6]; [18] 50% | [6]; at 50.0 µM 51.1% | [7]; at 1.2 µM 4% | [7]; at 3.7 µM 6% | [7]; at 11.0 µM 13% | [7]; at 33.0 µM 33% | [8]; [17] 6% | [8]; [18] 33% | [8]; at 50.0 µM 44.8% | [9]; at 1.2 µM 1% | [9]; at 3.7 µM 4% | [9]; [17] 43% | [9]; at 11.0 µM 10% | [9]; at 33.0 µM 30% | [9]; at 50.0 µM 59.6% | [10]; at 1.2 µM 0% | [10]; at 3.7 µM 1% | [10]; at 11.0 µM 8% | [10]; at 33.0 µM 32% | [11]; at 1.2 µM 3% | [11]; at 3.7 µM 3% | [11]; at 11.0 µM 12% | [11]; at 33.0 µM 39% | [12]; at 1.2 µM 1% | [12]; at 3.7 µM 5% | [12]; at 11.0 µM 12% | [13]; [17] 4% | [13]; [18] 40% | [13]; at 50.0 µM 66% | [14]; at 1.2 µM 2% | [14]; at 3.7 µM 7% | [14]; at 11.0 µM 17% | [14]; at 33.0 µM 48%
active: [3]; at 100.0 µM 83% | [4]; at 100.0 µM 83% | [5]; at 100.0 µM 92% | [7]; at 100.0 µM 74% | [9]; [18] 79% | [9]; at 100.0 µM 91% | [10]; at 100.0 µM 95% | [11]; at 100.0 µM 96% | [12]; at 33.0 µM 71% | [12]; at 100.0 µM 96% | [14]; at 100.0 µM 93%

COC(=O)c1ccc(CCC2=CC(=O)C(Br)=CC2=O)cc1
inactive: [15]; at 1.2 µM 17% | [15]; at 3.7 µM 35% | [15]; at 11.0 µM 47% | [15]; at 33.0 µM 52% | [2]; at 1.2 µM 2% | [2]; at 3.7 µM 37% | [2]; at 11.0 µM 42% | [2]; at 33.0 µM 62% | [16]; at 1.2 µM -6% | [16]; at 3.7 µM -1% | [16]; at 11.0 µM -4% | [16]; at 33.0 µM -7% | [16]; at 100.0 µM 24% | [4]; at 1.2 µM -7% | [4]; at 3.7 µM -15% | [4]; [17] 44% | [4]; at 11.0 µM -12% | [4]; at 33.0 µM -12% | [4]; at 50.0 µM 68.2% | [4]; at 100.0 µM 19% | [5]; at 1.2 µM -6% | [5]; at 3.7 µM 1% | [5]; at 11.0 µM 5% | [5]; at 33.0 µM 8% | [5]; at 100.0 µM 54% | [7]; at 1.2 µM -11% | [7]; at 3.7 µM -5% | [7]; at 11.0 µM 10% | [7]; at 33.0 µM 7% | [7]; at 100.0 µM 35% | [8]; [17] 4% | [8]; [18] 14% | [8]; at 50.0 µM 38.7% | [9]; at 1.2 µM -20% | [9]; at 3.7 µM -11% | [9]; [17] 8% | [9]; at 11.0 µM -9% | [9]; at 33.0 µM -5% | [9]; [18] 6% | [9]; at 50.0 µM 23.1% | [9]; at 100.0 µM 29% | [10]; at 1.2 µM -12% | [10]; at 3.7 µM 7% | [10]; at 11.0 µM 39% | [11]; at 1.2 µM 0% | [11]; at 3.7 µM -4% | [11]; at 11.0 µM -5% | [11]; at 33.0 µM 5% | [11]; at 100.0 µM 56% | [12]; at 1.2 µM 8% | [12]; at 3.7 µM 26% | [12]; at 11.0 µM 34% | [12]; at 33.0 µM 35% | [13]; [17] 27% | [14]; at 1.2 µM -25% | [14]; at 3.7 µM -8% | [14]; at 11.0 µM -8% | [14]; at 33.0 µM -25% | [14]; at 100.0 µM 40%
active: [15]; at 100.0 µM 72% | [2]; at 100.0 µM 88% | [4]; [18] 98% | [10]; at 33.0 µM 88% | [10]; at 100.0 µM 98% | [12]; at 100.0 µM 70% | [13]; [18] 99% | [13]; at 50.0 µM 91.8%

c1ccc(-c2nc3cccnc3s2)cc1
active: [3]; at 50.0 µM 73.5%
inactive: [15]; at 1.2 µM 1% | [15]; at 3.7 µM 1% | [15]; at 11.0 µM 6% | [15]; at 33.0 µM 14% | [15]; at 100.0 µM 16% | [2]; at 1.2 µM 3% | [2]; at 3.7 µM 7% | [2]; at 11.0 µM 8% | [2]; at 33.0 µM 19% | [2]; at 100.0 µM 24% | [16]; at 1.2 µM 1% | [16]; at 3.7 µM -2% | [16]; at 11.0 µM -1% | [16]; at 33.0 µM -10% | [16]; at 100.0 µM -11% | [3]; at 1.2 µM 2% | [3]; at 3.7 µM 9% | [3]; [17] 5% | [3]; at 11.0 µM 5% | [3]; at 33.0 µM 9% | [3]; [18] 56% | [3]; at 100.0 µM 33% | [4]; at 1.2 µM -2% | [4]; at 3.7 µM -1% | [4]; [17] 5% | [4]; at 11.0 µM -3% | [4]; at 33.0 µM -12% | [4]; [18] 20% | [4]; at 50.0 µM 9.5%
